Data on six molecules can be found in PubChem BioAssay (EPA / NIEHS).

Activity calls are given as the source filed them. How the source made its calls: active means hit-call score of the fitted dose curve at least 0.9, where 1 is the maximum; inactive means score below 0.9.

Read-out in assay [1]: Interferon-gamma inducible Protein 10 (IP10), CXCL10 (gene 3627)
In words: BSK_hDFCGF_IP10: BioMAP Diversity Plus: hDFCGF Assay for Interferon-gamma inducible Protein 10 (IP10) Biomarker Activity (AID 2283053). The following applies: primary human foreskin fibroblasts; actives raise or lower the signal. Put shortly:
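Human foreskin fibroblast primary cells (hDFCGF system) were dosed with chemical and assayed at 24 h; IP-10 measured by ELISA. Activity fitted bidirectionally relative to DMSO negative control as baseline.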

Read-out in assay [2]: Urokinase-type plasminogen activator receptor (uPAR), PLAUR (gene 5329)
In words: BSK_CASM3C_uPAR: BioMAP Diversity Plus: CASM3C Assay for Urokinase-type plasminogen activator receptor (uPAR) Biomarker Activity (AID 2283054).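 Further: cell-surface uPAR protein level quantified by ELISA.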 The conditions noted are these: primary human coronary artery smooth muscle cells; actives raise or lower the signal.

Read-out in assay [3]: Vascular cell adhesion molecule 1 (VCAM1), VCAM1 (gene 7412)
Description: BSK_CASM3C_VCAM1: BioMAP Diversity Plus: CASM3C Assay for Vascular cell adhesion molecule 1 (VCAM1) Biomarker Activity (AID 2283055).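 Further: VCAM-1 protein level quantified by ELISA on the cells.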 The following applies: primary human coronary artery smooth muscle cells; actives raise or lower the signal.

Read-out in assay [4]: Epidermal growth factor receptor (EGFR), EGFR (gene 1956)
In words: BSK_hDFCGF_EGFR: BioMAP Diversity Plus: hDFCGF Assay for Epidermal growth factor receptor (EGFR) Biomarker Activity (AID 2283057). The following applies: primary human foreskin fibroblasts; actives raise or lower the signal. Put shortly: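 Primary human foreskin fibroblasts were exposed to compound for 24 h, after which cell-surface EGFR was quantified by ELISA. Activity was fitted bidirectionally against the DMSO negative control as baseline.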

Read-out in assay [5]: Interleukin-8 (IL8), CXCL8 (gene 3576)
In words: BSK_hDFCGF_IL8: BioMAP Diversity Plus: hDFCGF Assay for Interleukin-8 (IL8) Biomarker Activity (AID 2283058). The conditions noted are these: primary human foreskin fibroblasts; actives raise or lower the signal. The procedure, abridged: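 ELISA read-out of IL-8 from primary human foreskin fibroblast cultures taken 24 h after dosing; values are bidirectional fits relative to DMSO vehicle.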

The nature of assay [6]: BSK_hDFCGF_Proliferation: Cell Proliferation Assessment in the BioMAP Diversity Plus: hDFCGF Assay (AID 2283059).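 Further: curves fitted for both rise and fall of signal versus DMSO baseline.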 The following applies: primary human foreskin fibroblasts. The procedure, abridged: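 This proliferation readout used SRB total-protein staining of human foreskin fibroblasts […], normalized to DMSO with bidirectional curve fitting.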
Read-out in assay [7]: Macrophage colony-stimulating factor (MCSF), CSF1 (gene 1435)
In words: BSK_hDFCGF_MCSF: BioMAP Diversity Plus: hDFCGF Assay for Macrophage colony-stimulating factor (MCSF) Biomarker Activity (AID 2283060). The conditions noted are these: primary human foreskin fibroblasts; actives raise or lower the signal. Put shortly:
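ELISA read-out of M-CSF in human dermal foreskin fibroblast cultures, 24 h after chemical dosing; gain or loss of signal fitted bidirectionally relative to DMSO baseline.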

Assay [8] is described as follows: BSK_hDFCGF_SRB: Viability Assessment in the BioMAP Diversity Plus: hDFCGF Assay (AID 2283061).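 Further: cells exposed to compound for 24 h before the read.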 The conditions noted are these: primary human foreskin fibroblasts. The procedure, abridged: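 Primary human foreskin fibroblasts; 24 h post-dose; fixed 10% TCA, stained 0.1% SRB, A560 read; total protein as overt cytotoxicity measure; curves fit bidirectionally vs DMSO control.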

Read-out in assay [9]: TIMP metallopeptidase inhibitor 1 (TIMP1), TIMP1 (gene 7076)
In words: BSK_hDFCGF_TIMP1: BioMAP Diversity Plus: hDFCGF Assay for TIMP metallopeptidase inhibitor 1 (TIMP1) Biomarker Activity (AID 2283062). The conditions noted are these: primary human foreskin fibroblasts; actives raise or lower the signal. Put shortly:
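ELISA readout of TIMP-1 from human dermal foreskin fibroblast cultures 24 h post-dosing. Curves were fitted in both directions against DMSO baseline, with SRB total-protein staining in parallel cultures as a cytotoxicity check.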

Read-out in assay [10]: Monokine induced gamma interferon (MIG), CXCL9 (gene 4283)
Description: BSK_hDFCGF_MIG: BioMAP Diversity Plus: hDFCGF Assay for Monokine induced gamma interferon (MIG) Biomarker Activity (AID 2283063). The conditions noted are these: primary human foreskin fibroblasts; actives raise or lower the signal. The procedure, abridged: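 Fibroblasts (human foreskin, primary) dosed, 24 h, MIG by ELISA; fit bidirectional vs DMSO.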

Read-out in assay [11]: Matrix Metallopeptidase 1 (MMP1), MMP1 (gene 4312)
In words: BSK_hDFCGF_MMP1: BioMAP Diversity Plus: hDFCGF Assay for Matrix Metallopeptidase 1 (MMP1) Biomarker Activity (AID 2283064). The following applies: primary human foreskin fibroblasts; actives raise or lower the signal. Put shortly:
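Primary human foreskin fibroblasts exposed to chemicals for 24 h; MMP1 measured by ELISA. Cytotoxicity tracked by SRB staining in parallel cultures; bidirectional fit relative to DMSO.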

Read-out in assay [12]: Vascular cell adhesion molecule 1 (VCAM1), VCAM1 (gene 7412)
In words: BSK_hDFCGF_VCAM1: BioMAP Diversity Plus: hDFCGF Assay for Vascular cell adhesion molecule 1 (VCAM1) Biomarker Activity (AID 2283065).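 On AC50: VCAM-1 protein level quantified by ELISA after 24 h chemical exposure.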 The following applies: primary human foreskin fibroblasts; actives raise or lower the signal. The procedure, abridged: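 ELISA read-out of VCAM-1 on human skin fibroblasts, 24 h post-dose; gain or loss of signal fitted bidirectionally against DMSO baseline.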

Read-out in assay [13]: Plasminogen activator inhibitor-1 (PAI1), SERPINE1 (gene 5054)
Description: BSK_hDFCGF_PAI1: BioMAP Diversity Plus: hDFCGF Assay for Plasminogen activator inhibitor-1 (PAI1) Biomarker Activity (AID 2283066). The following applies: primary human foreskin fibroblasts; actives raise or lower the signal. Put shortly: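 Human foreskin fibroblasts in the hDFCGF system were dosed with compound for 24 h; PAI-1 was quantified by ELISA. Bidirectional curve fitting used DMSO as negative control and baseline.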

Read-out in assay [14]: Intercellular Adhesion Molecule 1 (ICAM1), ICAM1 (gene 3383)
In words: BSK_KF3CT_ICAM1: BioMAP Diversity Plus: KF3CT Assay for Intercellular Adhesion Molecule 1 (ICAM1) Biomarker Activity (AID 2283067). The conditions noted are these: primary human keratinocytes with fibroblasts; actives raise or lower the signal. The procedure, abridged: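 ELISA readout of ICAM-1; KF3CT human skin co-culture (keratinocytes + foreskin fibroblasts), 24 h post-dose; gain/loss fit vs DMSO baseline.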

Read-out in assay [15]: Interferon-gamma inducible Protein 10 (IP10), CXCL10 (gene 3627)
In words: BSK_KF3CT_IP10: BioMAP Diversity Plus: KF3CT Assay for Interferon-gamma inducible Protein 10 (IP10) Biomarker Activity (AID 2283068). The conditions noted are these: primary human keratinocytes with fibroblasts; actives raise or lower the signal. Put shortly: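 Signal is secreted/surface IP-10 by ELISA in a human primary skin co-culture of keratinocytes and foreskin fibroblasts, taken 24 h post-dosing; DMSO served as negative control.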

A short description of assay [16]: BSK_KF3CT_SRB: Viability Assessment in the BioMAP Diversity Plus: KF3CT Assay (AID 2283069).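 Further: total protein by sulforhodamine B staining as a cytotoxicity measure; read 24 h after compound addition.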 The following applies: primary human keratinocytes with fibroblasts. Put shortly:
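Human keratinocyte and foreskin fibroblast co-culture exposed to chemical for 24 h. Total protein measured in parallel cultures by 0.1% sulforhodamine B staining after 10% TCA fixation, read at 560 nm; bidirectional fit relative to DMSO.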

Read-out in assay [17]: Interleukin-1 alpha (IL1a), IL1A (gene 3552)
In words: BSK_KF3CT_IL1a: BioMAP Diversity Plus: KF3CT Assay for Interleukin-1 alpha (IL1a) Biomarker Activity (AID 2283070). The following applies: primary human keratinocytes with fibroblasts; actives raise or lower the signal. The procedure, abridged:
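Primary human keratinocyte plus foreskin fibroblast co-culture, dosed and measured at 24 h in 96-well plates. IL-1a level quantified by ELISA; bidirectional fit relative to DMSO.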

Read-out in assay [18]: TIMP metallopeptidase inhibitor 2 (TIMP2), TIMP2 (gene 7077)
Description: BSK_KF3CT_TIMP2: BioMAP Diversity Plus: KF3CT Assay for TIMP metallopeptidase inhibitor 2 (TIMP2) Biomarker Activity (AID 2283071). The conditions noted are these: primary human keratinocytes with fibroblasts; actives raise or lower the signal. The procedure, abridged:
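Human primary keratinocyte/foreskin fibroblast co-culture dosed with chemical and sampled at 24 h. TIMP-2 levels quantified by ELISA; bidirectional fitting against DMSO negative control as baseline.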

Read-out in assay [19]: Transforming growth factor beta 1 (TGFb1), TGFB1 (gene 7040)
Description: BSK_KF3CT_TGFb1: BioMAP Diversity Plus: KF3CT Assay for Transforming growth factor beta 1 (TGFb1) Biomarker Activity (AID 2283072). The conditions noted are these: primary human keratinocytes with fibroblasts; actives raise or lower the signal. The procedure, abridged:
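Human keratinocyte plus foreskin fibroblast primary co-culture, dosed with chemical for 24 h. TGF-b1 quantified by ELISA. Activity fitted bidirectionally against DMSO negative control as baseline.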

As for `c1ccc2c(c1)c1cccc3ccc4cccc2c4c31`, the outcome in assay [1], in assay [2], in [3], in [4], in assay [5] and in assay [6] was inactive. For the same molecule, the result in assay [7], in assay [8], in [9], in [10], in [11] and in [12] was inactive. The outcome in assay [13], in [14], in assay [15], in assay [16] and in assay [18] was inactive. Further, the AC50 is 0.016 µM (active) in assay [17] and 0.0518 µM (active) in assay [19].

As for `Cc1ccc(O)c(C(C)(C)C)c1`, the AC50 in assay [1] was 34.9 µM (active); in assay [2] it was 20 µM (active); in [3] it was 30 µM (active); in [6], 13.6 µM (active); in assay [7], 30.9 µM (active); in assay [8], 29.6 µM (active). Also, the AC50 in assay [9] was 27.6 µM (active); in assay [10] it was 36.7 µM (active); in assay [11], 33.4 µM (active); in [12], 39.1 µM (active); in assay [13] it was 30.7 µM (active); in [14], 34.3 µM (active). The AC50 was 37.5 µM (active) in assay [15]; 35.2 µM (active) in assay [16]; 28.9 µM (active) in assay [17]; 24.9 µM (active) in assay [18]; 20 µM (active) in assay [19]. The result in assay [4] and in [5] was inactive.

As to `CC1CCC(C(C)CS)CC1S` (centres undefined), the AC50 in [1] is 4.25 µM (active); in assay [2] it was 20 µM (active); in [3] it was 28.8 µM (active); in assay [5], 28 µM (active); in [6], 4.84 µM (active); in [7] it was 6.95 µM (active). For the same molecule, the AC50 is 7.28 µM (active) in [8]; 6.08 µM (active) in assay [9]; 7.33 µM (active) in assay [10]; 9.03 µM (active) in assay [11]; 2.78 µM (active) in assay [12]; 35.5 µM (active) in assay [14]. Further, the AC50 in assay [15] was 20 µM (active); in assay [16] it was 13.8 µM (active); in assay [17] it was 30.2 µM (active); in assay [18] it was 5.83 µM (active); in assay [19] it was 7.37 µM (active). Besides, the outcome in [4] and in assay [13] was inactive.

As for `CCCCCCCCC=O`, the result in assay [1], in [2], in assay [3], in [4], in assay [5] and in [6] was inactive. Moreover, the result in assay [7], in [8], in assay [9], in assay [10], in [11] and in assay [12] was inactive. The outcome in assay [13], in assay [14], in assay [15], in [16], in assay [17] and in [18] was inactive. For the same molecule, the result in [19] was inactive.

Turning to `CN(CCOc1ccc(CC2SC(=O)NC2=O)cc1)c1ccccn1` (centres undefined), the AC50 in [1] is 0.0536 µM (active); in assay [6], 13.3 µM (active); in assay [7], 0.0484 µM (active); in [17] it was 0.582 µM (active); in assay [19] it was 0.016 µM (active). The outcome in assay [2], in assay [3], in assay [4], in [5], in assay [8] and in [9] was inactive. Also, the outcome in assay [10], in assay [11], in assay [12], in assay [13], in assay [14] and in assay [15] was inactive. Besides, the result in [16] and in [18] was inactive.

Turning to `BrC1CCC(Br)C(Br)CCC(Br)C(Br)CCC1Br` (centres undefined), the result in [1], in assay [2], in assay [3], in assay [4], in assay [5] and in assay [9] was inactive. For the same molecule, the outcome in assay [10], in assay [11], in assay [14], in assay [16], in assay [17] and in assay [19] was inactive. Moreover, the AC50 in [6] was 1.33 µM (active); in assay [7], 4.61 µM (active); in [8], 1.5 µM (active); in assay [12], 4.68 µM (active); in assay [13], 1.37 µM (active); in [15], 4.53 µM (active). The AC50 in assay [18] is 1.53 µM (active).

The AC50 is the concentration giving half of the maximal activity seen.
